Experimental findings from the supplement of paper PMC8699584 are described below.

The subject of assay [1] is Molm13. Put plainly: cell viability relative to DMSO control (bortezomib = 0%); higher = less growth inhibition. As to conditions: 10 nM; 72 h. The procedure, abridged: (§1)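 Cell viability was assessed by CellTiter-Glo luminescence. Acute myeloid leukemia cells were seeded at 1000 cells per well in 50 µL on a 384-well library of 679 compounds at a single 10 nM dose for 72 h. Per-plate linear regression set DMSO-treated cells at 100% and positive-control-treated cells at 0%.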

In assay [2] the test system is Mv4-11. The assay is described as above. As to conditions: 10 nM; 72 h. In short, it runs like this: as §1

± gives the standard deviation of the averaged measurements.

What is called cell viability is a read-out of living cells in per cent, often relative to untreated cells.

`Cc1cc(O)c2c(c1)C(=O)c1cc(O)cc(O)c1C2=O` [Emodin]: the cell viability turned out to be 91.2 ± 7.2% in assay [1] and 99.1 ± 2.6% in assay [2].

In the case of `CC(=O)CC(c1ccccc1)c1c(O)c2ccccc2oc1=O` (stereo not drawn) [Warfarin sodium], the cell viability in assay [1] was 105 ± 6.5%; in assay [2], 114 ± 4.9%.

Turning to `COc1ccc2c(c1)c(C1=C(c3c[nH]c4ccccc34)C(=O)NC1=O)cn2CCCN(C)C`, the cell viability in assay [1] was found to be 85.4 ± 2%; in assay [2] it was 103 ± 7.6%.

On to `Cc1cnc(NC(=O)Nc2cc(Br)c(C)cc2OC[C@@H]2CNCCO2)cn1`, for which the cell viability in assay [1] amounted to 101 ± 11%; in assay [2], 109 ± 8.1%.

Regarding `Nc1cc(C(F)(F)F)c(-c2nc(N3CCOCC3)nc(N3CCOCC3)n2)cn1`, the cell viability in assay [1] turned out to be 94.3 ± 30%; in assay [2] it was 109 ± 5.2%.

Take `Cc1ccc(CNc2ncnc3ccc(-c4ccc(CO)o4)cc23)o1`: the cell viability in assay [1] turned out to be 118 ± 2%; in assay [2] it was 107 ± 12%.

For the compound `O=C(Nc1ccc(CN2CCOCC2)cc1)c1ccc(-c2cccc(Cl)c2)o1`, the values for the cell viability in assay [1] and in assay [2] were 113 ± 2.9% and 120 ± 6%, respectively.

Take `COc1ccc2cc1Oc1ccc(cc1)C[C@H]1c3cc(c(OC)cc3CCN1C)Oc1c(O)c(OC)cc3c1[C@H](C2)N(C)CC3` [Fangchinoline]: the cell viability is 90.9 ± 1.6% in assay [1] and 122 ± 9.6% in assay [2].

For `CC(C)c1cnc(NC(=O)Cc2ccccc2)s1`, the cell viability in assay [1] worked out at 92.8 ± 37%; in assay [2], 98.7 ± 9.3%.

Take `CCc1cncnc1N1CCN(Cc2nc3ccc(C(F)(F)F)cc3[nH]2)CC1`: the cell viability was 106 ± 32% in assay [1] and 116 ± 7.7% in assay [2].

As to `CNC(=O)c1ccccc1Nc1nc(Nc2ccc(N3CCNCC3)cc2)ncc1Cl`, the cell viability amounted to 17.4 ± 13% in assay [1] and 23 ± 6.8% in assay [2].

As for `Cc1ccc(C(=O)N(CCCN)[C@@H](c2nc3cc(Cl)ccc3c(=O)n2Cc2ccccc2)C(C)C)cc1`, the figures for the cell viability in assay [1] and in assay [2] were 2.83 ± 14% and 6.27 ± 10%, respectively.

Consider `Nc1nc(NC2CC2)cc(-c2cccc(Cl)c2Cl)n1`, for which the results for the cell viability in assay [1] and in assay [2] were 115 ± 8.1% and 96.9 ± 4.4%, respectively.

Turning to `Nc1nccc(-c2c(-c3ccc(F)cc3)ncn2C2CCCCC2)n1`, the cell viability in assay [1] came to 96.6 ± 18%; in assay [2], 114.4 ± 0.84%.
